Only some compounds are listed: those with a hit (about 0.9% of all), similar ones and a draw of the others.
PPARg SRC-2 ag: agonists of PPARg-SRC-2 recruitment, primary screen, biochemical, HTS. Peroxisome proliferator-activated receptor gamma (Homo sapiens), P37231. PPARgamma LBD-SRC-2 recruitment. activation, % at 8 µM. actives 0.34% (n = 200,000). AID 1032, 2008; in the data active = activation above about 22%;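 note: 0% = vehicle and 100% = reference agonist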
SRC1 TRFRET art: TR-FRET detection interference compounds, primary screen, artefact control for PPARgamma SRC-1 recruitment agonists, biochemical, TR-FRET emission ratio; TR-FRET ratio at 8 µM; TR-FRET detection artefact counter-screen; hits give high values; actives 0.34% (n = 99,000); in the data active = TR-FRET ratio above about 2300
PPARg SRC-3 ag: PPARgamma agonists recruiting SRC-3 coactivator, primary screen, biochemical; activation, % at 8 µM; biochemical PPARgamma/SRC-3 coactivator recruitment assay; AID 731, 2007; actives 0.26% (n = 200,000); in the data active = activation above about 23%;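 note: 0% = DMSO and 100% = reference agonist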
PPARg SRC-1 ag: PPARgamma agonists recruiting SRC-1 coactivator, primary screen, biochemical; Peroxisome proliferator-activated receptor gamma (Homo sapiens), P37231; actives 0.41% (n = 200,000); activation, % at 8 µM; PPARgamma-SRC-1 coactivator recruitment biochemical assay; AID 631, 2007; in the data active = activation above about 19%;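 note: 0% = DMSO and 100% = reference agonist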
TR-FRET SRC-2 ct: TR-FRET signal artefacts, primary screen, artefact control for PPARgamma SRC-2 agonist project, biochemical | actives 0.4% (n = 200,000) | TR-FRET artefact counter-screen; hits give high values | TR-FRET ratio at 8 µM
SRC3 TRFRET art: TR-FRET detection interference compounds, artefact control for PPARgamma SRC-3 recruitment agonists, biochemical, TR-FRET ratio; TR-FRET artefact counter-screen, PPARgamma/SRC-3 format; hits give high values; TR-FRET ratio at 8 µM; actives 0.39% (n = 99,000); AID 1048, 2008
PPARg SRC2 conf: agonists of PPARgamma SRC-2 coactivator recruitment, confirmation, biochemical, HTS | activation, % at 8 µM | AID 1297, 2008 | biochemical SRC-2 recruitment by PPARgamma | shares compounds with PPARg SRC-3 ag | actives 52% (n = 790); in the data active = activation above about 22%;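 note: 0% = vehicle alone and 100% = reference agonist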
PPARg SRC1 conf: PPARgamma agonists recruiting SRC-1 coactivator, confirmation, biochemical. shares compounds with PPARg SRC-3 ag. PPARgamma–SRC-1 coactivator recruitment biochemical assay. activation, % at 8 µM. actives 43% (n = 790). AID 1300, 2008; in the data active = activation above about 20%;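 note: 0% = vehicle wells and 100% = reference agonist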
PPARg SRC3 conf: PPARgamma-driven SRC-3 coactivator recruitment agonists, confirmation, biochemical. shares compounds with PPARg SRC-3 ag. biochemical PPARgamma-SRC-3 coactivator recruitment, agonist mode. activation, % at 8 µM. actives 29% (n = 790); in the data active = activation above about 24%;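 note: 0% = vehicle wells and 100% = reference agonist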
Target sequence (P37231 whole entry, looked up): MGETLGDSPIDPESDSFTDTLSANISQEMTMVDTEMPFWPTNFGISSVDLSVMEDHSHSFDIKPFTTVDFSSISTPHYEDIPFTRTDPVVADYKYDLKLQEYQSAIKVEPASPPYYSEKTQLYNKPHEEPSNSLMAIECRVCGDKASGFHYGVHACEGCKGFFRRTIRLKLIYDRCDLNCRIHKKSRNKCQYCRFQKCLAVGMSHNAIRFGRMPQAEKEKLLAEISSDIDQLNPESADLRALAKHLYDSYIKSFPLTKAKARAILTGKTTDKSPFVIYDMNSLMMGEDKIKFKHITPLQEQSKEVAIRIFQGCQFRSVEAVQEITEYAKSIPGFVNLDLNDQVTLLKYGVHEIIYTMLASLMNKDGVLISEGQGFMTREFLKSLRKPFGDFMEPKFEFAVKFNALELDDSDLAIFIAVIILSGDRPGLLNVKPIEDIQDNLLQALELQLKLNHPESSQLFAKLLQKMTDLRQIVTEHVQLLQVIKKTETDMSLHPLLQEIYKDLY
Target sequence (Q9Y6Q9 whole entry, looked up): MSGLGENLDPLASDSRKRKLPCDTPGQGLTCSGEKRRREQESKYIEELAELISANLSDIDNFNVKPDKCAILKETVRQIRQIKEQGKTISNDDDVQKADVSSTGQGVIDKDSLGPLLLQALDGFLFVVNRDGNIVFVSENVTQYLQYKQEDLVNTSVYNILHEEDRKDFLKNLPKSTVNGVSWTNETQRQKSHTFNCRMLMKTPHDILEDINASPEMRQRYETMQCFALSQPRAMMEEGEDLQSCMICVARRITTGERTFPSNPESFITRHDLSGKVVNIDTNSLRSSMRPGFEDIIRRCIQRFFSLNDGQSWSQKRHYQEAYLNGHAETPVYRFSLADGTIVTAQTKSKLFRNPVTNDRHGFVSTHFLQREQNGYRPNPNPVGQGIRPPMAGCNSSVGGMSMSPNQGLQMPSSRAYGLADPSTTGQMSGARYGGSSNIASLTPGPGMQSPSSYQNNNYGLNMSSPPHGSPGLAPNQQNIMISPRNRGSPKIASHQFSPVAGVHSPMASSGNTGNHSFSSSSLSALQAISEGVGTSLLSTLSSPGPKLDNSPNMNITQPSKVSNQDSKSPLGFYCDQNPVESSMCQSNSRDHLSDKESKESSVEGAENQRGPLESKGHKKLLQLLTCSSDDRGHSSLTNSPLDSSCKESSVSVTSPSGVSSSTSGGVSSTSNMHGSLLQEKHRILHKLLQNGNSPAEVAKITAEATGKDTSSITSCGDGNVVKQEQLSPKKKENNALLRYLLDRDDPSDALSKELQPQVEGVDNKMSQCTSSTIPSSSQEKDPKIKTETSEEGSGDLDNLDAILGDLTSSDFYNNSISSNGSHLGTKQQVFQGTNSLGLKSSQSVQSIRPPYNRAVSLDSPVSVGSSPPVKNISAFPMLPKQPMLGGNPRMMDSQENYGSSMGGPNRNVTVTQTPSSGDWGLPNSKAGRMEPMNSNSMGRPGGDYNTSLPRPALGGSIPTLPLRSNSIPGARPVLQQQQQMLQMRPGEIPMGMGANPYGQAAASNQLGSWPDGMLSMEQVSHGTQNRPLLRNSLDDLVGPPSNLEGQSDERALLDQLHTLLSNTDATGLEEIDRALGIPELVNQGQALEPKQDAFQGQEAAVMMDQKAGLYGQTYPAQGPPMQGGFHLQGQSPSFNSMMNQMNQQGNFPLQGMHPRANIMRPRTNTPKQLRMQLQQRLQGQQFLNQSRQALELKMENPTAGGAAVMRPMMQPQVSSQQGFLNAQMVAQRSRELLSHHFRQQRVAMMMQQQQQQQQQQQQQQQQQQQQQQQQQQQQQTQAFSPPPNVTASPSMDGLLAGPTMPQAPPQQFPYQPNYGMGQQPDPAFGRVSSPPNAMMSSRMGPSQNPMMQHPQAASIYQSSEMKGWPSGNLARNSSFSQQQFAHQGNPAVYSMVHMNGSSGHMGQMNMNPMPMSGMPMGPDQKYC
* marks the source's active call; other numbers are inactive results; · = no result given. Cut-off read from the data, not from the text of the source, unless noted: active = TR-FRET ratio above about 2000; inactive = the rest.

SMILES	PPARg SRC-2 ag	SRC1 TRFRET art	PPARg SRC-3 ag	PPARg SRC-1 ag	TR-FRET SRC-2 ct	SRC3 TRFRET art	PPARg SRC2 conf	PPARg SRC1 conf	PPARg SRC3 conf
Cc1c(O)c2c3c(cccc3c1O)C(=O)N(c1ccccc1)C2=O	22.4*	2683*	14.2	24.5*	2078*	2155*	26.2*	16.2	19.0
Cc1ccc2nc(N3CCN(C)CC3)c(C#N)cc2c1	-4.3	·	-2.5	2.8	1378	·	·	·	·
O=c1c(Br)c(Br)cnn1-c1ccccc1	33.7*	2662*	31.6*	37.8*	2405*	2406*	28.7*	17.2	19.7
COC(=O)c1cc(-c2ccc3c(c2)OCO3)nc2ccccc12	-2.1	1725	-1.8	-1.3	1616	1427	·	·	·
Cc1cc(N=Nc2ccccc2)c(NCC(O)C(O)C(O)CO)cc1C (configuration not stated)	2.8	1721	7.2	0.3	1552	1645	·	·	·
O=C(Cn1nnc(-c2ccccc2Cl)n1)N1CCN(S(=O)(=O)c2ccc(Cl)cc2)CC1	6.3	·	-5.7	3.4	1704	·	·	·	·
CCOC(=O)c1cc(-c2ccc(N)cc2)sc1N	28.0*	·	15.9	16.3	1795	·	11.3	7.7	6.0
O=C(O[C@@H]1OC2COC(=O)c3cc(O)c(O)c(O)c3-c3c(cc(O)c(O)c3O)C(=O)O[C@@H]([C@H]1O)[C@@H]2O)c1cc(O)c(O)c(O)c1	24.5*	1985	10.3	20.1	1547	1701	8.3	7.2	2.1
CC(=O)c1c(C)[nH]c(C(=O)COC(=O)CN(C)S(=O)(=O)c2ccc(Cl)cc2)c1C	6.1	·	-1.0	3.7	1599	·	·	·	·
CCN(CC)C(=O)c1sc2[nH]c(=S)n(-c3ccccc3)c(=O)c2c1C	26.9*	·	9.4	12.7	1795	·	10.4	7.3	8.2
CCOc1ccc(NC(=S)Nc2cc(OC)c(Cl)cc2OC)cc1	11.4	2103	3.2	0.6	1613	1523	·	·	·
O=C(Nc1ccc2oc(-c3ccncc3)nc2c1)c1ccc(F)cc1	6.9	1768	8.6	9.1	1538	1522	·	·	·
O=C(O)c1ccccc1NS(=O)(=O)c1ccccc1C(F)(F)F	1.0	·	2.5	1.6	1535	·	·	·	·
CCOC(=O)c1c(-c2ccccc2)csc1NC(=O)c1ccc(S(=O)(=O)N2CC(C)OC(C)C2)cc1 (configuration not stated)	-6.1	·	-1.3	-3.0	1345	·	·	·	·
O=C(CSc1ccccc1)Nc1ccncc1	11.7	·	5.3	4.4	1590	·	·	·	·
O=C(CN1CCN(S(=O)(=O)c2cc(Cl)ccc2Cl)CC1)Nc1ccc2c(c1)OCCO2	3.5	1767	-2.9	-7.2	1473	1403	·	·	·
CCCNC(=O)CC1C(=O)N(Cc2ccccc2)C(C)c2nc3ccccc3n21 (configuration not stated)	15.0	·	8.7	3.7	1592	·	·	·	·
Cc1ccc(S(=O)(=O)c2nc(-c3cccs3)oc2SCC(N)=O)cc1	31.2*	·	16.0	12.2	1927	·	31.6*	31.7*	21.0
C/C(=N\Nc1nc2ccccc2s1)c1ccc(Br)s1	2.6	2044	2.6	22.6*	1493	1556	·	·	·
Cn1c(=O)cc(SCC(=O)NCC2CCCO2)c2ccc(Cl)cc21 (configuration not stated)	89.7*	·	112.2*	63.4*	2967*	·	42.9*	27.9*	29.1*
O=C(COC(=O)c1ccccc1NC(=O)c1ccco1)NC1CCS(=O)(=O)C1 (configuration not stated)	7.0	1617	-1.1	-2.1	1513	1476	·	·	·
CCOC(=O)c1ccc(N/C(=N\S(=O)(=O)c2ccccc2C)c2ccccc2)cc1	14.5	·	-1.4	10.0	1528	·	·	·	·
CCOC(=O)CCCNC(=O)COC(=O)c1cccc(F)c1	14.4	1626	1.9	3.3	1560	1612	·	·	·
